Source: PubChem BioAssay AID2462 (Broad Institute, 2010)
Among all 330,000 compounds or so, about 220 (0.067%) were called active.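 The calls were made as follows: active = over half of replicate activation scores above 10%, or exactly half above 10 with the replicate mean above 10; inconclusive = replicate mean below 10 yet half the replicates above 10; inactive = over half of replicates below 10.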 The full list was thinned out, with actives kept by preference.

Test: inducers of caspase signal in A1-primed MEFs – cell-based, luminescence, HTS, A1 inhibitor project, primary screen (AID 2462)
Conditions: MEF A1-2A-BIM cells, Caspase-Glo 3/7 luminescence, 3 h; hits give high values; percent of clofoctol response, vehicle zero; concentration not given here

Caspase activation, inactive:
CCC1=NN(C(=O)Cc2ccc([N+](=O)[O-])cc2)C(O)(c2ccc(Br)cc2)C1 (stereo not given) 1.08%
CCOC(=O)C1=C(CN2CCc3ccccc32)NC(=O)NC1c1cc(C)ccc1C (stereo not given) -0.324%
COc1ccc(C[C@H]2CN3C(=NC[C@H]3C)N2CCNC(=O)CCC2CCCCC2)cc1 0.277%
COC(=O)Cn1cc(/C=C/[N+](=O)[O-])c2ccccc21 1.03%
O=c1c2ccccc2ccc2ccc(P(=O)(O)O)cc12 0.843%
Cc1[nH]n(-c2ccccc2)c(=O)c1/C=N/NC(=O)c1ccoc1C -3.41%
O=C(CSc1nc(Nc2ccccc2)nc(N2CCOCC2)n1)Nc1cc(Cl)ccc1O 0.376%
Cc1[nH]n(-c2ccccc2)c(=O)c1CCOC(=O)c1ccc(C(F)(F)F)cc1 0.514%
Nc1nc(Br)c2ccccc2c1-c1ccc(F)cc1 -0.0976%
CCOC(=O)C(NC(=O)CC(C)C)(Nc1sc2c(c1C(N)=O)CCCC2)C(F)(F)F (stereo not given) 0.722%
C#CCOCCOCCOCCNc1nc(N2CCN(C(=O)C([C@@H](C)O)n3cc([C@@H](N)CCCCN)nn3)CC2)nc(N2CCN(C(=O)[C@H](CCCCN)n3cc(CN)nn3)CC2)n1 (stereo not given in full) 0.837%
CCCCCn1c(=O)c(C(=O)OCC)c(Cl)c2ccccc21 0.0442%
CSc1ccc(/C=C2\NC(=O)NC2=O)cc1 -0.861%
O=C(O)CC1S/C(=N\N=C/c2ccccc2O)N(c2ccc(O)cc2)C1=O (stereo not given) 0.687%
CN(C(=O)c1cccc(NC(=O)C2CCN(C(=O)OC(C)(C)C)CC2)c1)C1CCC1 0.788%
Cc1ccc(N/N=C2\COC(C)(C)CC2=O)cc1 0.0616%
COC(=O)Nc1ncc(CN2CCCCC2)s1 0.0297%
Cc1cc(NC(=O)CSc2nc3ccccc3n2CC(C)C)no1 0.633%
O=S(=O)(c1ccccc1)N(Cc1cccc(F)c1)c1ccccc1 0.447%
O=C(NNC(=O)c1cccc(S(=O)(=O)Nc2ccc(Cl)cc2)c1)c1ccc(=O)[nH]c1 -1.36%
CSCC[C@H](NC(=O)NCCc1ccc(F)cc1)C(=O)O 0.319%
O=C(Nc1ccc(Cl)c(Cl)c1)c1ccccc1NC(=O)C1CC=CCC1C(=O)O (stereo not given) -2.01%
COc1cc2c(cc1OC)C(C(=O)Nc1cc(C)c(OC)c(C)c1)CC(=O)N2 (stereo not given) 0.803%
Cc1cccc(N2CC(C(=O)Nc3ccccc3N3CCCC3)CC2=O)c1C (stereo not given) -0.198%
COc1cccc(NC(=O)Cn2c3ccc(F)cc3c3nc4n(c(=O)c32)CCS4)c1 -1.98%
CC(C)n1cnc2c(NCc3ccccc3)cc(N[C@@H](CO)Cc3ccccc3)cc21 -2.12%
Cc1cc(-n2cnc(-c3cn(C)nc3C)n2)no1 0.762%
ON=C1/C(=N\O)CC2(C/C1=N/O)OCCO2 0.622%
O=C(CN(Cc1ccccc1)C(=O)CCC(=O)Nc1ccccn1)NCCc1ccccc1 -0.282%
O=C(O)c1cc2ccccc2c(=O)s1 1.64%
COc1cc(/C=C/C(=O)OCC(=O)c2ccccc2)cc(OC)c1OC 0.0945%
Cc1ccc2cc3cc(C(=O)N4CCCCCC4)oc3nc2c1 0.083%
CCCCC(O)(CCCC)C(=O)NN(C(=O)CCl)c1ccccc1 0.273%
COc1ccc(C(=O)NCCSc2ccccc2C)cc1 -1.26%
CCC1C(=O)NCCN1C(=O)c1ccc2nc(Cc3ccc(OC)cc3)oc2c1 (stereo not given) -0.419%
O=C(O)c1ccn(COc2ccc(Br)cc2)n1 -1.22%
Cc1cc(C)n(S(=O)(=O)c2cccc([N+](=O)[O-])c2)n1 0.962%
Cc1ccc(S(=O)(=O)N(CC(O)CN2C(=O)NC(C)(C)C2=O)c2cccc([N+](=O)[O-])c2)cc1 (stereo not given) 0.0755%
CCOC(=O)CC1COCCN1C(=O)c1cc(COc2ccc(F)c(F)c2)on1 (stereo not given) -0.113%
O=C(Cn1ccc2cc(S(=O)(=O)N3CCCC3)ccc21)NCc1ccccc1 -0.143%
Cc1ccc(NCc2n[nH]c(=S)n2-c2ccccc2)cc1Cl -0.072%
C#CCOCCOCCOCCNc1nc(N2CCN(C(=O)[C@H](CCCN=C(N)N)n3cc(C(N)[C@@H](C)CC)nn3)CC2)nc(N2CCN(C(=O)[C@H](CO)n3cc([C@@H](N)C(C)C)nn3)CC2)n1 (stereo not given in full) 0.85%
COc1ccccc1CNC(=O)CCCNS(=O)(=O)c1cccc2nsnc12 0.433%
O=C1CCC(C(=O)N2CCC(O)(c3ccccc3)CC2)CN1CCc1ccccc1 (stereo not given) 0.199%
COc1cc(C(=O)NC2CCN(Cc3ccccc3)CC2)cc(Cl)c1OC(C)C -0.406%
COCCCNC(=O)C1CCN(c2ccc(N3CCOCC3)nn2)CC1 0.283%
CN(c1ccc2nc3ccccc3c(=O)n2n1)C1CCCCC1 0.636%
CCC(C)(C)c1ccc(OCC(=O)N(C)C)c(C(C)(C)CC)c1 -0.559%
Cc1cc(NC(=O)CN2C(=O)NC(C)(CCc3ccccc3)C2=O)no1 (stereo not given) -0.914%
CCOc1ccc(NC(=O)c2ccc(CSc3nnnn3C)cc2)cc1 -1.46%
CCOc1ccccc1-n1c(SCC(=O)NCc2ccco2)nnc1-c1ccncc1 -0.681%
O=C(NCCc1ccco1)C(=O)NCCC1CCCCN1S(=O)(=O)c1ccccc1 (stereo not given) 0.605%
COc1cccc(NC(=O)CN(C)C(=O)/C=C/c2cc(OC)ccc2OC)c1 -0.126%
Cc1cc(C)nc(NNC2=CC(=O)CC(C)(C)C2)n1 -0.196%
O=C(c1cc2ccccc2o1)N1CCN(S(=O)(=O)c2ccc(Cl)s2)CC1 -0.105%
O=C(NCc1ccccc1)C1CCCN(c2nc3ccsc3c(=O)s2)C1 (stereo not given) -0.382%
CC12CCC(C(=O)N(NC(=O)c3ccccc3O)C1=O)C2(C)C (stereo not given) 1.44%
Cc1cc(C(C)(C)C)cc(S(=O)(=O)Nc2ccc(C(=O)O)cc2)c1C -0.667%
Cc1ccc(S(=O)(=O)c2c[nH]c3ccc(C)cc3c2=O)cc1 -2.55%
O=C(NNS(=O)(=O)c1c(F)cc(F)c(Cl)c1F)C12CC3CC(CC(C3)C1)C2 0.494%
O=C(O)c1cccnc1Sc1ncnc2sc3c(c12)CCC3 -0.234%
C=CCOc1c(CNn2cn[nH]c2=S)cccc1OC 0.398%
CC[N+](C)(CC)CCC[n+]1c(-c2ccccc2)c2cc(N)ccc2c2ccc(N)cc21 2.85%
Cc1c2cn[nH]c(=O)c2c(C)n1Cc1ccc(F)cc1 -0.558%
CCOC(=O)CSc1ccccn1 -0.651%
CCOc1ccc(NC(=O)CC2C(=O)N(c3ccccc3)C(=O)N2CCOC)cc1 (stereo not given) 0.358%
CC(=O)c1ccccc1NC(=O)C1CC(=O)N(c2ccc3c(c2)OCCO3)C1 (stereo not given) 0.41%
Cc1ccc(NC(=O)c2ccc(Oc3ncccn3)cc2)cc1 -1.4%
CCOC(=O)c1c(C)n(C)c2ccc(OC)c(NS(=O)(=O)CC)c12 -0.135%
O=C(CCc1n[nH]c(=O)[nH]c1=O)N/N=C/c1ccc(Br)o1 -0.493%
CNc1[nH]ncc1[N+](=O)[O-] -0.643%
CC(C)C[C@H](NC(=O)N1CC(=O)Nc2ccccc21)C(=O)N[C@H](Cc1ccccc1)C(=O)O 0.252%
CCc1ccc(/C=N/NC(=O)c2ccc(OC3CCCC3)cc2)s1 -0.334%
C=CCC1(C#N)C(=S)NC(C)=C(C(=O)OCC)C1c1ccccc1 (stereo not given) 0.0109%
COc1ccc(-c2cnc(SCCNC(=O)c3ccc4c(c3)OCO4)[nH]2)cc1 1.35%
CCCCc1ccc(NC(=S)N2CCCC(CO)C2)cc1 (stereo not given) -0.669%
CCOc1ccccc1NC(=O)NC1CCCCCCC1 -0.841%
COC(=O)CNC(=O)c1ccc2c(c1)S(=O)(=O)c1ccccc1C2=O -0.413%
CC(C)(C)N(Cc1ccccc1)C(=O)COC(=O)CCc1c[nH]c2ccccc12 -1%
CC(=O)Nc1cccc(NC(=O)c2ccc3c(c2)CCN3S(C)(=O)=O)c1 0.604%
Cc1c(C(=O)N2CCN(c3ccc(F)cc3)CC2)oc2c1C(=O)CCC2 -0.061%
Cc1ccc(CNC(=O)C2CCCN2C(=O)NCc2ccccc2)cc1 (stereo not given) 0.299%
CC(C)(C)OC(=O)N[C@H](C(=O)OC(C)(C)C)c1ccc(Br)cc1 -0.98%
COC(=O)c1ccc(/C=C/c2c(-c3ccc(OC)cc3)sc3ccccc23)cc1 0.0613%
N#CCOc1ccc(C2=NO[C@@H]3[C@@H]4C[C@@H]([C@H]5C(=O)N(c6ccc7c(c6)OCO7)C(=O)[C@@H]45)[C@H]23)cc1 0.442%
NC(=O)COC(=O)c1cc(S(=O)(=O)N2CCN(c3ccccc3)CC2)ccc1Cl 0.691%
O=C1CCC(C(=O)N2CCCCO2)CN1Cc1cccc(C(F)(F)F)c1 (stereo not given) 0.28%

Caspase activation, active:
CCOC(=O)/C(=C\c1ccc([N+](=O)[O-])cc1)C(=O)c1cc(C(C)=O)c(Nc2ccccc2)s1 46.4%
COc1cc(SC#N)ccc1N=Cc1c(C)[nH]n(-c2ccc(C)cc2)c1=O 11.1%
CCCc1ccc(OCc2ccc(C(=O)N/N=C/c3cccc([N+](=O)[O-])c3)o2)c(OC)c1 16.1%
